Activity calls are given as the source filed them. The calls were made as follows: active = hit-call score of the fitted dose curve at least 0.9, where 1 is the maximum; inactive = score below 0.9.
Assay: CCTE_Padilla_ZF_Score.General: CCTE's 144 Hour Post-fertilization zebrafish Assay Score for General Malformation, Padilla Lab (AID 2284411)
Method: CCTE_Padilla_ZF_Phenotype_Score is a whole embryo, multiplexed assay using zebrafish ova exposed for 144 hours post fertilization on a 96-well plate.CCTE_Padilla_ZF_Score.General is one of one assay component(s) measured or calculated from the CCTE_Padilla_ZF_Phenotype_Score assay. It is designed to make measurements of zebrafish development as detected with brightfield microscopy of developing zebrafish embryos.Data from the assay component CCTE_Padilla_ZF_Score.General was analyzed into 1 assay endpoints. This assay endpoint, CCTE_Padilla_ZF_Score.General, was analyzed in the positive analysis fitting direction relative to DMSO as the negative control and baseline of activity. Using a type of viability reporter, gain-of-signal activity can be used to understand changes in developmentals as they relate to the whole embryo. To generalize the intended target to other relatable targets, this assay endpoint is annotated to the zebrafish development intended target family, where the subfamily is embryonic morphogenesis.
Zebrafish husbandry: Wild type adult zebrafish (Danio rerio; undefined outbred stock obtained from Aquatic Research Organisms, Hampton, NH, 03842) were housed in an AAALAC-approved animal facility at 28C with a 14:10 h light: dark cycle (lights on at 08:30 h). Adult fish (2-3 females per male; density = 15-20 adults per tank) were kept in one of several 9-liter (L) flow-through colony tanks (Aquaneering Inc., San Diego, CA). All adults in a colony tank were placed in a 2 L (static) breeding tank (Aquatic Habitats, Apopka, FL) one hour prior to light onset. Typically, adults from two to three colony tanks were mated on the same day. Two hours after light onset the adults were returned to the colony tank. All embryos were gathered from each breeder tank, pooled, and placed in a 28C water bath for 2 h, followed by two washes with 0.06% bleach (v/v) in 10% Hanks' Balanced Salt Solution (13.7 mM NaCl 0.54 mM KCl, 25 uM Na2HPO4, 130 uM CaCl2 100 um MgSO4 and 420 um NaHCO3,), hereafter referred to as Hanks' solution, for 5 min in order to remove any residual bacteria or fungi. Immediately following washing, the embryos were examined, and healthy embryos were separated from dead or unfertilized eggs and moved into fresh Hanks'. Chemical exposures: Zebrafish embryos were exposed in 96-well plates. Between 6- and 8-hours post fertilization (hpf), healthy embryos (with chorions) were transferred, one embryo per well, into 96 well (0.5 mL) microtiter plates (Cell Culture-Treated, Flat-Bottom Microplate 96 well [Corning Costar, Kennebunk, ME; Cat 09-761-145]) filled with 200 uL of Hanks' solution. A random number generator was used to assign the order in which the rows of embryos were plated in 96 well plates each week. After plating, the embryos were dosed with 0.8 uL of the chemical dosing solution then immediately sealed with AlumaSeal II (Excel Scientific Inc, Victorville, CA) to prevent volatilization of the chemicals, and then placed in a leakproof secondary container. These containers were placed in an incubator maintained on a 14:10 h light: dark cycle at 26C for rearing. On 5 dpf, live larvae were gently moved out of the plate with test chemicals and into a new 96 well mesh plate (Millipore Corp., Bedford, MA) with just the Hanks' solution. Once within the mesh well plate, the animals were rinsed with 400 uL of fresh Hanks' three times, and then the plates were covered with a non-adhesive material (Microseal A, BioRad, Hercules, CA), plate lid added, and then plate sides wrapped in Parafilm (PM992, Bermis Company, Neenah, WI), and returned to the incubator. […]

Row | SMILES | outcome | AC50
1 | C[Si](C)(C)C(F)(F)C(F)(F)C(F)(F)F | inactive | 
2 | NCC(F)(F)C(F)(F)C(F)(F)C(F)(F)F | inactive | 
3 | FC(F)=C(F)C(F)(F)C(F)(F)C(F)(F)C(F)(F)C(F)(F)C(F)(F)F | inactive | 
4 | O=S(=O)(O)CCC(F)(F)C(F)(F)C(F)(F)C(F)(F)C(F)(F)C(F)(F)F | inactive | 
5 | O=C(Cl)C(F)(F)C(F)(F)C(F)(F)C(=O)Cl | inactive | 
6 | FC(F)(F)C(F)(F)C(F)(F)C(F)(F)C(F)(F)C(F)(F)I | inactive | 
7 | S=P(N1CC1)(N1CC1)N1CC1 | inactive | 
8 | OC(O)(C(F)C(O)(O)C(F)(F)F)C(F)(F)F |  | 32.4 µM (active)
9 | OCCC(F)(F)C(F)(F)C(F)(F)C(F)(F)F | inactive | 
10 | FC(F)C(F)(F)COCC1CO1 (stereo unspecified) |  | 9.44 µM (active)
11 | FC(F)(F)COC(OCC(F)(F)F)OCC(F)(F)F | inactive | 

— PubChem BioAssay (EPA / NIEHS)
